Assay results reported in PMC4336329 (PLoS ONE, 2015).
About 14,000 (4.5%) of roughly 310,000 compounds showed an effect of 50% or more. The effect is printed as a negative number. Only a selection was taken, and strong results are over-represented in it overall.

target: human ether-à-go-go-related gene (hERG) potassium channel (human, UniProt Q12809); experiment: primary screen, population patch clamp on CHO cells stably expressing hERG; higher = less effect of the substance
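Also: peak tail current of the secondary pulse compared with the same well before compound.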

Chain of human ether-à-go-go-related gene (hERG) potassium channel (Q12809 whole entry, looked up): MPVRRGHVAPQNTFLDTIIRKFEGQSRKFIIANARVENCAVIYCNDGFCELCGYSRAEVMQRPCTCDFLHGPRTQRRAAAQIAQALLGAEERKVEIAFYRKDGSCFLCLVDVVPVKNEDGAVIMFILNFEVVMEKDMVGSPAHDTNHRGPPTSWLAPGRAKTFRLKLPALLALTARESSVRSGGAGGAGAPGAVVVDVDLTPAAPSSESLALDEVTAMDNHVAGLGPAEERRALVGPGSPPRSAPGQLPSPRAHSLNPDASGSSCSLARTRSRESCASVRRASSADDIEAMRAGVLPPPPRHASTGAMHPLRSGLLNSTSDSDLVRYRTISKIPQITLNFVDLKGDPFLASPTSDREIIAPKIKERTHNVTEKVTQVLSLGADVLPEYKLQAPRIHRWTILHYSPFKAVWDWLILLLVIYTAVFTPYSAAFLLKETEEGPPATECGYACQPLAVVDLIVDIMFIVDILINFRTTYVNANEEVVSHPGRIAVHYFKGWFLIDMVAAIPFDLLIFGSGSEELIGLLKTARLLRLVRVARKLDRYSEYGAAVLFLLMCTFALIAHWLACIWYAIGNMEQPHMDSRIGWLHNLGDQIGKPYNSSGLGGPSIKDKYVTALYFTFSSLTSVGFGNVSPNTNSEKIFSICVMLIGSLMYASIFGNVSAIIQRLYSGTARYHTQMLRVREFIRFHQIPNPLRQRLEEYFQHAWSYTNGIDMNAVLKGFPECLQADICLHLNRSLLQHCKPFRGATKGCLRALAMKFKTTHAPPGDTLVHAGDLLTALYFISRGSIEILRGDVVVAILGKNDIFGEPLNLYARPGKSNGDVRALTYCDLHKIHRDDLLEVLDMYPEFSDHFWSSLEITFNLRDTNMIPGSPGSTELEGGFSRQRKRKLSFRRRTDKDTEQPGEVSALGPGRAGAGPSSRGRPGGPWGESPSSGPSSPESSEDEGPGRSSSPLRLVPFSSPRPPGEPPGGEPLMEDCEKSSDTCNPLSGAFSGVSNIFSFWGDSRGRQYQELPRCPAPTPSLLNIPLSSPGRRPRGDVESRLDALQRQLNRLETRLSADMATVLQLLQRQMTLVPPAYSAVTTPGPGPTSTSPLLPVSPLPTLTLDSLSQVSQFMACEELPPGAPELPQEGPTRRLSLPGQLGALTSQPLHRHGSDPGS

Structure (SMILES)	hERG current change (%, negative = inhibition) at 10uM [%]
C=CCN1C2CCCC1CC(NC(=O)Nc1cccc(C(C)=O)c1)C2 (stereo not shown)	5.52
COc1ccc(NC(=O)CN2CCN(Cc3ccccc3)CC2)cc1	-52.8
COC(=O)CSc1nnc(CNc2ccc(Cl)cc2)n1Cc1ccccc1	-54.7
COc1ccc(S(=O)(=O)N2CCOCC2)cc1NC(=O)c1ccc2c(c1)OCO2	12.6
CCN(CC)S(=O)(=O)c1ccc(OC)c(NC(=O)CCS(=O)(=O)Cc2ccccc2)c1	-28
O=C(Nc1ccc(Cl)cc1C(=O)NCC1CCCO1)c1ccc(Cl)cc1Cl (stereo not shown)	-10.2
COc1ccccc1-n1cnc2cc(C(=O)NCC3CCCO3)ccc21 (stereo not shown)	-13.7
CCN1CCN(C(=O)/C=C/c2ccc(F)cc2)CC1	-43.2
CCOC(=O)c1ccc(Cl)c(S(=O)(=O)N2CCCC2)c1	23.8
O=C(CN1CCCCC1)Nc1cc(S(=O)(=O)N2CCOCC2)ccc1N1CCCC1	6.08
CCCCN(Cc1ccccc1)C(=O)C1CCN(Cc2sccc2C)CC1.O=C(O)C(=O)O	-68.3
O=C(NC1CC1)C1=C[C@@H](c2ccc(Br)cc2)C[C@@H](OCc2ccc(CO)cc2)O1	-56.4
O=C(CNC(=O)c1cccc(Br)c1)N/N=C/c1cccnc1	-14
O=C(O)C(=O)O.O=C(c1ccc([N+](=O)[O-])cc1)N1CCN(Cc2ccccc2[N+](=O)[O-])CC1	-75
COc1ccc(Nc2nnc(-c3ccccc3)c3ccccc23)cc1C(=O)N1CCCCC1	-73
O=C(NC1CCN(C(=S)NCc2ccco2)CC1)NC12CC3CC(CC(C3)C1)C2	5.73
Cc1ccc(CN(C(=O)COc2ccc(Br)cc2)C2CCS(=O)(=O)C2)o1 (stereo not shown)	-33.5
O=C(COC(=O)c1cc([N+](=O)[O-])ccc1N1CCOCC1)NC1CCCCC1	-30.7
CCCn1c(SCC(=O)c2ccc3c(c2)OCCO3)n[nH]c1=O	22.6
CCN1CCCC1CNC(=O)c1cc2c(OC)cccc2[nH]1 (stereo not shown)	-20.8
O=C(CCc1ccccc1)NNC(=O)Nc1ccccc1	1.26
Cc1ccccc1S(=O)(=O)NCc1cccnc1	5.17
Cc1ccc(CN2CCN(Cc3ccc(OCCO)cc3)CC2CCO)o1 (stereo not shown)	1.29
Cc1cc2c(cc1C)C(c1cc(Br)ccc1F)CC(=O)N2 (stereo not shown)	8.78
CC1=CC(=O)OC1Cc1ccncc1 (stereo not shown)	11.3
C=CCN=C1CC(C)(C)CC(=O)/C1=C(\O)CCCN1C(=O)c2ccccc2C1=O	-23.5
COC(=O)C1=C(C(=O)OC)[C@@H]2N(C)c3ccccc3[C@@]23C[C@@H](C(=O)OC)N(C(=O)C2CCC2)C3=N1	-29.7
CCC12CN3CCN(CC(C3)/C1=N/NC(=O)c1ccncc1)C2	21.2

Structure (SMILES)	hERG current change (%, negative = inhibition) at 10uM [%]
NS(=O)(=O)c1cccc(NC(=O)c2cccnc2Oc2ccccc2)c1	12.7
O=C(CCC(=O)NNC(=O)COc1ccc(Br)cc1Br)NCc1ccccc1	16.9
CC(C)c1ccc(CN(C)CC(O)c2ccccc2)cc1.O=C(O)C(=O)O (stereo not shown)	-18.9
O=C(CCn1c(=O)oc2ccccc21)NCCCN1CCOCC1	16.9
CC(OC(=O)c1ccccc1C(=O)N(C)c1ccccc1)C(=O)Nc1ccc(C(N)=O)cc1 (stereo not shown)	-4.36
O=C(NCCCn1ccnc1)c1ccc(N2CCCCC2)c([N+](=O)[O-])c1	-71.7
O=C(Nc1ccc(F)cc1F)N1CCCN(CCOc2ccccc2)CC1	-45.2
CC(C)OP(=O)(OC(C)C)C(NC(=O)c1ccccc1Br)C(N)=O (stereo not shown)	3.63
CCOc1cc(/C=N/NC(N)=O)cc(Br)c1OCC(=O)Nc1ccccc1C	-65.7
Cc1ccccc1OCCCCCCN1CCNCC1.O=C(O)C(=O)O	-1.56
CC(=O)N1c2ccc(S(=O)(=O)N3CCCC3C(=O)NCc3ccccc3Cl)cc2CC1C (stereo not shown)	-40
Cc1cccc(N2CC(O)(c3cccs3)[N+]3=C2CCCC3)c1C.[Br-] (stereo not shown)	-43.5
O=C(CC1SC(N2CCCCC2)=NC1=O)Nc1cccc(C(F)(F)F)c1 (stereo not shown)	12.3
CC[n+]1c(/C=C/C=C/c2ccc(N(C)C)cc2)sc2ccccc21.[O-][Cl+3]([O-])([O-])[O-]	-73.4
COc1ccc(-n2c(SCc3ccc(C#N)cc3)nnc2-c2ccccn2)cc1	-58.3
C=CCN(c1ccccc1)S(=O)(=O)c1cc(C(=O)NC2=NCCS2)ccc1Cl	63.3
CC(CN(C)Cc1nc(Cc2cccc(C(F)(F)F)c2)no1)CN1CCCC1 (stereo not shown)	-63.2
COc1ccc(/C=C(\NC(=O)c2ccco2)C(=O)N2CCOCC2)cc1	0.365
COC(=O)c1ccc(-c2ccc(/C=N/N3C(=O)C4C5C=CC(CC5)C4C3=O)o2)cc1 (stereo not shown)	-16.1
Cc1cc(N)n(C2CCN(C)CC2)n1	1.99
Cc1ccc(C)c(N(C)S(=O)(=O)c2cccc3nsnc23)c1	-18.4
Cc1ccc(S(=O)(=O)N2CCN(Cc3nc4sc(C)c(C)c4c(=O)[nH]3)CC2)cc1	18.2
CCC(=O)N(c1nnc(SCC(=O)NN2C(=O)NC3(CCC(C)CC3)C2=O)s1)C1CC1 (stereo not shown)	-5.47
COc1cc(Cl)c(C)cc1NC(=O)CCCn1c(=O)oc2ccccc21	-58.7
Cc1cc(NC(=O)CN2CCCCC2)no1.O=C(O)C(=O)O	18.8
Cc1ccc2nc(N(CCCN(C)C)C(=O)c3ccc(S(=O)(=O)N4CCOCC4)cc3)sc2c1.Cl	-33.9
COc1ccc(CCC(C)NCc2ccccc2OC)cc1 (stereo not shown)	-40.4
